Measurements: PubChem BioAssay (NCATS)
Unmarked numbers belong to inactive results. Inconclusive results are not listed. Active and inactive are the calls of the source. The call rests on the fitted dose curve; in most records, active means well fitted curve in the direction sought with a large enough effect; inconclusive means small, poorly fitted or top-dose-only effect, or another doubt; inactive means no such curve, though single readings can be large; an effect the other way counts as inactive or inconclusive.

Tested on: not listed separately
Assay: HPAF-II 12hr Apoptosis Induction qHTS against the NCATS CANVASS Library (AID 1347358); further: 0% is about no effect
Settings: HPAF-II caspase-3/7 Caspase-Glo luminescence; series mostly up to 46.1 µM; caspase activation: at the top concentration
In short: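 Caspase-3/7 activation by DEVD-substrate luminescence (Caspase-Glo 3/7, 15 min, room temperature) after a 12-hour compound exposure in 11 concentrations, of HPAF-II pancreatic cells seeded at 500/well in DMEM with 10% FBS.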

With `O=C(/C=C/C=C/c1ccc2c(c1)OCO2)N1CCCCC1` the “caspase activation” value was -8.13% [at 91.4 µM].

Tested on: not listed separately
Assay: HEK293 24hr Apoptosis Induction qHTS against the NCATS CANVASS Library (AID 1347359); further: 0% is about no effect
Settings: HEK293 caspase-3/7 activation, Caspase-Glo luminescence; series mostly up to 46.1 µM; activation: at the top concentration
From the text: (§1) Natural products and their derivatives continue to be wellsprings of nascent therapeutic potential. However, many laboratories have limited resources for biological evaluation, leaving their previously isolated or synthesized compounds largely or completely untested. To address this issue, the Canvass library of natural products was assembled (https://tripod.nih.gov/canvass), in collaboration with academic and industry researchers, for quantitative high-throughput screening (qHTS) across a diverse set of cell-based and biochemical assays. The pure (>85% purity by liquid chromatography/mass spectrometry [LC/MS]) Canvass library of 346 natural products were submitted by 45 academic laboratories and companies around the world. We collected pure natural products to circumvent deconvolution and structure elucidation due to time and resource limitations. The library was formatted into 1536-well plates and evaluated in 50 qHTS (in an 11-pnt concentration series) bioassays with broad scope of disease-relevant mechanisms. The resulting data set from 50 different assays was then systematically analyzed to identify overall trends and specific natural products with interesting biological activities. Reported herein are the results of each individual qHTS and their corresponding assay protocol. The Caspase-Glo (R) (Promega) is a homogeneous, luminescent assay that measures caspase activity. The detection substrate contains tetrapeptide sequence DEVD in an "add-mix-measure" format. The reagent generates a luminescent signal produced by a thermostable luciferase. The luminescence is proportional to the amount of caspase activity in the assay reaction. National Center for Advancing Translational Sciences (NCATS), Rockville, MD National Institute of Health (NIH), Bethesda, Maryland
(§2) Cancer Cell Apoptosis Assay 1. In a 1536 well, white solid bottom tissue culture plates (Corning 7494), HEK293 cancer cells in DMEM + 10% FBS + 1% P/S media were dispensed in each well at a final concentration of 500 cells / well (5uL volume) using the Multidrop Combi (Thermo Fisher Scientific) dispenser. 2. Compounds were pin transferred (~23nL volume) via Wako Pin-tool (Wako Automation, Richmond VA) equipped with a 1536 pin head. The assay plates were treated with compounds in a concentration series with a final concentration range of 0.17nL to 103uM. 3. Doxorubicin was used as a control in a 16pnt titration (1mM; 1:2 dilution; 16-points; n = 2; column 3, rows 1 - 32) and was pin transferred via Wako Pin-tool equipped with a 1536 pin head. The final concentration range of doxorubicin is 0.1nM - 4uM. 4. […] Luminescence signal was acquired via the ViewLux plate reader (PerkinElmer) using a clear filter, 20 second exposure and 2x binning settings.

Going from `C/C(=C\CC/C(C)=C/CC[C@]1(C)CCc2cc(O)cc(C)c2O1)CC/C=C(\C)C(=O)O` to `CC(=O)O[C@H]1C[C@@]2(C)[C@@H](CC[C@H]3[C@@]4(C)C=CC(=O)[C@@H](C)[C@@H]4[C@H](OC(C)=O)C(=O)[C@@]32C)/C1=C(\CCC=C(C)C)C(=O)O`, the “activation” value rises from 1.75% to 11.6%.

In the case of `CC(C)c1ccc2c(c1)CCC1[C@](C)(C(=O)O)CCC[C@]21C` (stereo not given in full), the “activation” value is reported as 0.577%.

For `O=C(/C=C/C=C/c1ccc2c(c1)OCO2)N1CCCCC1`, the “activation” value was -8.47% [at 91.4 µM].

Tested on: not listed separately
Assay: HPAF-II 18hr Apoptosis Induction qHTS against the NCATS CANVASS Library (AID 1347360); further: 0% is about no effect
Settings: HPAF-II caspase-3/7 luminescence; series mostly up to 46.1 µM; caspase activation: at the top concentration
From the text: as §1
as §2, with “HPAF-II” for “HEK293”, “0.17nM” for “0.17nL”

Going from `C/C(=C\CC/C(C)=C/CC[C@]1(C)CCc2cc(O)cc(C)c2O1)CC/C=C(\C)C(=O)O` to `CC(=O)O[C@H]1C[C@@]2(C)[C@@H](CC[C@H]3[C@@]4(C)C=CC(=O)[C@@H](C)[C@@H]4[C@H](OC(C)=O)C(=O)[C@@]32C)/C1=C(\CCC=C(C)C)C(=O)O`, the “caspase activation” value rises from 1.05% to 2.35%.

With `CC(C)c1ccc2c(c1)CCC1[C@](C)(C(=O)O)CCC[C@]21C` (stereo not given in full) the “caspase activation” value was -1.28%.

In the case of `O=C(/C=C/C=C/c1ccc2c(c1)OCO2)N1CCCCC1`, the “caspase activation” value is reported as -8.55% [at 91.4 µM].

Tested on: not listed separately
Assay: HEK293 12hr Apoptosis Induction qHTS against the NCATS CANVASS Library (AID 1347361); further: 0% is about no effect
Settings: HEK293 caspase-3/7 Caspase-Glo luminescence; series mostly up to 46.1 µM; caspase activation: at the top concentration
In short: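 Read-out: Caspase-Glo 3/7 luminescence (DEVD substrate), 15 min RT. Preceded by 12 h compound exposure of HEK293, 500 cells/well, 11-pt qHTS titration; doxorubicin titration as control.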

First: C/C(=C\CC/C(C)=C/CC[C@]1(C)CCc2cc(O)cc(C)c2O1)CC/C=C(\C)C(=O)O
Second: CC(=O)O[C@H]1C[C@@]2(C)[C@@H](CC[C@H]3[C@@]4(C)C=CC(=O)[C@@H](C)[C@@H]4[C@H](OC(C)=O)C(=O)[C@@]32C)/C1=C(\CCC=C(C)C)C(=O)O
The “caspase activation” value of the first is lower: 1.48% for the first, 6.47% for the second.

In the case of `CC(C)c1ccc2c(c1)CCC1[C@](C)(C(=O)O)CCC[C@]21C` (stereo not given in full), the “caspase activation” value is reported as 1.57%.

In the case of `O=C(/C=C/C=C/c1ccc2c(c1)OCO2)N1CCCCC1`, the “caspase activation” value is reported as -8.23% [at 91.4 µM].

Molecular target: Luciferin 4-monooxygenase (Photinus pyralis) (UniProt P08659)
Assay: Firefly luciferase counterscreen qHTS: Assay Interference Panel against the NCATS CANVASS Library (AID 1347363); further: potency means the concentration at half of the fitted maximal effect; on activity change, negative = inhibition: 0% is about no effect
Settings: purified firefly luciferase, luminescence inhibition, 5 min; series mostly up to 57.5 µM; activity change, negative = inhibition: at the top concentration
From the text: (§3) Natural products and their derivatives continue to be wellsprings of nascent therapeutic potential. However, many laboratories have limited resources for biological evaluation, leaving their previously isolated or synthesized compounds largely or completely untested. To address this issue, the Canvass library of natural products was assembled (https://tripod.nih.gov/canvass), in collaboration with academic and industry researchers, for quantitative high-throughput screening (qHTS) across a diverse set of cell-based and biochemical assays. The pure (>85% purity by liquid chromatography/mass spectrometry [LC/MS]) Canvass library of 346 natural products were submitted by 45 academic laboratories and companies around the world. We collected pure natural products to circumvent deconvolution and structure elucidation due to time and resource limitations. The library was formatted into 1536-well plates and evaluated in 50 qHTS (in an 11-pnt concentration series) bioassays with broad scope of disease-relevant mechanisms. The resulting data set from 50 different assays was then systematically analyzed to identify overall trends and specific natural products with interesting biological activities. Reported herein are the results of each individual qHTS and their corresponding assay protocol. This assay determines potential interactions with a common luminescent coupling enzyme, P. pyralis (firefly) luciferase, to identify possible false positives in future assays. The assay measures the relative levels of luminescence, to identify compounds that inhibit the activity of luciferase. National Center for Advancing Translational Sciences (NCATS), Rockville, MD National Institute of Health (NIH), Bethesda, Maryland
Luciferase Interference counterscreen protocol 1. In a 1536 well, […] solid bottom, medium binding plates (Corning 7494), 3 uL of (1x) 50 mM Tris Acetate substrate solution containing 13.3 mM Mg-Acetate, 0.013 mM D-Luciferin, 0.013 mM ATP, 0.013% Tween-20, 0.067% BSA was dispensed into columns 1 to 48, rows 1 to 32 using the Bioraptr dispenser. 2. Compounds were pin transferred (~23 nL volume) via Wako Pin-tool (Wako Automation, Richmond VA) equipped with a 1536 pin head. The assay plates were treated with compounds in a concentration series with a final concentration range of 0.2 nM to 128 uM. 3. PTC124 was used as a control (25 uM, n = 32, column 2, row 1-32) at a final concentration of 142.9 nM and was pin transferred via Wako Pin-tool equipped with a 1536 pin head. 4. The assay plates were incubated in the dark for 15 minutes at room temperature. 5. […] Luminescence signal was acquired via the ViewLux plate reader (PerkinElmer) using a clear emission filter and a 2 second exposure, 2x binning settings.

Chain of Luciferin 4-monooxygenase (Photinus pyralis) (P08659 whole entry, looked up): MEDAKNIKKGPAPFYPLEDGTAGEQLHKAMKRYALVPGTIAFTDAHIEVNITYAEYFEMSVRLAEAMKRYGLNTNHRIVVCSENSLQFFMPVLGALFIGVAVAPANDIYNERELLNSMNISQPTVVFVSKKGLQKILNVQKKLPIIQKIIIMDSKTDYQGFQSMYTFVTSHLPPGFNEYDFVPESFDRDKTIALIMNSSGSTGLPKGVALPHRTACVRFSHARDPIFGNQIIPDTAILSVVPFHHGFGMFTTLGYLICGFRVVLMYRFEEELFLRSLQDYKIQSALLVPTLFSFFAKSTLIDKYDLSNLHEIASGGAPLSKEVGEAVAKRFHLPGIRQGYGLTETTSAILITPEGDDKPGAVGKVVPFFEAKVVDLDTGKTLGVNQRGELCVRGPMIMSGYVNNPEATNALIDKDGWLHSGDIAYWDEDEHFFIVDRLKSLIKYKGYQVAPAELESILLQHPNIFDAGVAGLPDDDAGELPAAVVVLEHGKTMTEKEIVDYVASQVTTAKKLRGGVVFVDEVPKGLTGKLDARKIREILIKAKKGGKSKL

First: C/C(=C\CC/C(C)=C/CC[C@]1(C)CCc2cc(O)cc(C)c2O1)CC/C=C(\C)C(=O)O
Second: CC(=O)O[C@H]1C[C@@]2(C)[C@@H](CC[C@H]3[C@@]4(C)C=CC(=O)[C@@H](C)[C@@H]4[C@H](OC(C)=O)C(=O)[C@@]32C)/C1=C(\CCC=C(C)C)C(=O)O
The “activity change, negative = inhibition” value of the first is higher: -2.99% for the first, -3.06% for the second.

With `CC(C)c1ccc2c(c1)CCC1[C@](C)(C(=O)O)CCC[C@]21C` (stereo not given in full) the “activity change, negative = inhibition” value was -19.4%.

In the case of `O=C(/C=C/C=C/c1ccc2c(c1)OCO2)N1CCCCC1`, the Potency is reported as 6.8 µM (active).

Tested on: not listed separately
Assay: KB-8-5-11 Cancer Cell Toxicity qHTS against the NCATS CANVASS Library (AID 1347364); further: on the % scale 0 is the no-effect control and ±100 the full control effect; nearly all actives have a fitted effect of over 75% in size
Settings: KB-8-5-11 MDR cells viability, CellTiter-Glo, 72 h; series mostly up to 46.1 µM; activity change, negative = toxicity: at the top concentration
From the text: as §3, with “This assay determines potential interactions with a common luminescent coupling enzyme, P. pyralis (firefly) luciferase, to identify possible false positives in future assays. The assay measures the relative levels of luminescence, to identify compounds that inhibit the activity of luciferase.” left out
Cancer Cell Toxicity qHTS protocol 1. In a 1536 well, tissue culture treated white solid bottom plates (Corning 7494), 5 uL of KB-8-5-11 cell solution (final concentration of 500 cells / well) was dispensed using the Multidrop Combi dispenser (Thermo Fisher Scientific) into columns 3-48, rows 1-32. DMEM + 10% FBS + 100 U/mL penicillin / 100ug/mL streptomycin media solution was dispensed into column 1-2, row 1-32 also using the Multidrop Combi dispenser. […] Luminescence signal was acquired via the ViewLux plate reader (PerkinElmer) using a clear emission filter, 1 sec exposure, and 1x binning settings.

First: C/C(=C\CC/C(C)=C/CC[C@]1(C)CCc2cc(O)cc(C)c2O1)CC/C=C(\C)C(=O)O
Second: CC(=O)O[C@H]1C[C@@]2(C)[C@@H](CC[C@H]3[C@@]4(C)C=CC(=O)[C@@H](C)[C@@H]4[C@H](OC(C)=O)C(=O)[C@@]32C)/C1=C(\CCC=C(C)C)C(=O)O
The “activity change, negative = toxicity” value of the first is higher: 8.07% for the first, 6.08% for the second.

In the case of `CC(C)c1ccc2c(c1)CCC1[C@](C)(C(=O)O)CCC[C@]21C` (stereo not given in full), the “activity change, negative = toxicity” value is reported as 6.79%.
